In PubChem BioAssay AID1159580 (chemical genetic matrix, 2015):
Hit rate of the full screen: of about 5,500 compounds, about 2,000 (36%) were called active. Another 18% or so got no clear call; they are omitted. Rule as the data show it: active = normalized growth mostly below about 0.91 (no sharp cut-off); inconclusive = no clear call, values can overlap the other calls; inactive = mostly above about 0.92. Some of the results follow.

Assay: chemical genetic growth profiling, strain panel (AID 1159580);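 also: tested at 20 µM; growth read once vehicle control cultures reached saturation at 30 °C; 1 = growth at the plate median or of vehicle wells; lower values mean less growth of the strain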
Conditions: growth OD

Measured: normalized growth

CCCCC[C@H](CC(=O)NO)C(=O)N[C@H](C(=O)N1CCC[C@H]1CO)C(C)C
inactive: S. cerevisiae deletion strains, locus YJR043C, strain POL32, active compounds read low 0.978 | S. cerevisiae deletion strains, locus YJR066W, strain TOR1, active compounds read low 0.934 | S. cerevisiae deletion strains, locus YJR075W, strain HOC1, active compounds read low 1.04 | S. cerevisiae deletion strains, locus YKL009W, strain mrt4, active compounds read low 1.03 | S. cerevisiae deletion strains, locus YKL068W, active compounds read low 1.01 | S. cerevisiae deletion strains, locus YKL085W, strain MDH1 (second series), active compounds read low 1.02 | S. cerevisiae deletion strains, locus YKL085W, strain MDH1, active compounds read low 1.02 | S. cerevisiae deletion strains, locus YKL160W, strain elf1, active compounds read low 1.01 | S. cerevisiae deletion strains, locus YKL190W, strain CNB1, active compounds read low 1.01 | S. cerevisiae deletion strains, locus YKR001C, strain vps1, active compounds read low 1.02 | S. cerevisiae deletion strains, locus YKR026C, strain gcn3, active compounds read low 1.01 | S. cerevisiae deletion strains, locus YKR091W, strain srl3, active compounds read low 1.02 | S. cerevisiae deletion strains, locus YLL001W, strain dnm1, active compounds read low 1.01 | S. cerevisiae deletion strains, locus YLL026W, active compounds read low 1.02 | S. cerevisiae deletion strains, locus YLL041C, strain sdh2, active compounds read low 1.01 | S. cerevisiae deletion strains, locus YLR027C, strain aat2, active compounds read low 1.01 | S. cerevisiae deletion strains, locus YLR039C, strain RIC1, active compounds read low 0.947 | S. cerevisiae deletion strains, locus YLR058C, strain SHM2, active compounds read low 1.01 | S. cerevisiae deletion strains, locus YLR102C, strain apc9, active compounds read low 1.02 | S. cerevisiae deletion strains, locus YLR113W, strain HOG1, active compounds read low 0.972 | S. cerevisiae deletion strains, locus YLR221C, strain rsa3, active compounds read low 1.01 | S. cerevisiae deletion strains, locus YLR258W, strain gsy2, active compounds read low 1.02 | S. cerevisiae deletion strains, locus YLR262C, strain YPT6 (second series), active compounds read low 1.02 | S. cerevisiae deletion strains, locus YLR262C, strain YPT6, active compounds read low 0.938 | S. cerevisiae deletion strains, locus YLR268W, strain sec22, active compounds read low 1.03 | S. cerevisiae deletion strains, locus YLR320W, strain mms22, active compounds read low 1.04 | S. cerevisiae deletion strains, locus YLR330W, strain CHS5, active compounds read low 1.02 | S. cerevisiae deletion strains, locus YLR342W, strain FKS1 (second series), active compounds read low 0.961 | S. cerevisiae deletion strains, locus YLR342W, strain FKS1, active compounds read low 1.02 | S. cerevisiae deletion strains, locus YLR357W, strain rsc2, active compounds read low 1.05 | S. cerevisiae deletion strains, locus YLR370C, strain arc18, active compounds read low 1.01 | S. cerevisiae deletion strains, locus YLR371W, strain rom2, active compounds read low 1.04 | S. cerevisiae deletion strains, locus YLR384C, strain iki3, active compounds read low 1.02 | S. cerevisiae deletion strains, locus YLR418C, strain cdc73, active compounds read low 1.02 | S. cerevisiae deletion strains, locus YML016C, strain PPZ1, active compounds read low 1.02 | S. cerevisiae deletion strains, locus YML032C, strain rad52, active compounds read low 1.01 | S. cerevisiae deletion strains, locus YML120C, strain ndi1, active compounds read low 1.02 | S. cerevisiae deletion strains, locus YML124C, strain tub3, active compounds read low 1 | S. cerevisiae deletion strains, locus YMR058W, strain fet3, active compounds read low 1.01 | S. cerevisiae deletion strains, locus YMR078C, strain ctf18, active compounds read low 1.02 | S. cerevisiae deletion strains, locus YMR125W, strain sto1, active compounds read low 1.03 | S. cerevisiae deletion strains, locus YMR129W, active compounds read low 1.01 | S. cerevisiae deletion strains, locus YMR205C, strain PFK2, active compounds read low 1.04 | S. cerevisiae deletion strains, locus YMR223W, strain ubp8, active compounds read low 1.02 | S. cerevisiae deletion strains, locus YMR231W, strain pep5, active compounds read low 1.01 | S. cerevisiae deletion strains, locus YMR263W, strain SAP30, active compounds read low 1.03 | S. cerevisiae deletion strains, locus YMR307W, strain GAS1, active compounds read low 1.03 | S. cerevisiae deletion strains, locus YNL067W, strain RPL9B, active compounds read low 1.04 | S. cerevisiae deletion strains, locus YNL071W, strain lat1, active compounds read low 1 | S. cerevisiae deletion strains, locus YNL153C, strain GIM3, active compounds read low 1.04 | S. cerevisiae deletion strains, locus YNL183C, strain NPR1, active compounds read low 0.942 | S. cerevisiae deletion strains, locus YNL209W, strain ssb2, active compounds read low 1.01 | S. cerevisiae deletion strains, locus YNL233W, strain BNI4, active compounds read low 1.03 | S. cerevisiae deletion strains, locus YNL248C, strain rpa49, active compounds read low 1 | S. cerevisiae deletion strains, locus YNL250W, strain rad50, active compounds read low 1.02 | S. cerevisiae deletion strains, locus YNL271C, strain bni1, active compounds read low 1.02 | S. cerevisiae deletion strains, locus YNL298W, strain CLA4, active compounds read low 1.01 | S. cerevisiae deletion strains, locus YNL307C, strain MCK1, active compounds read low 1.02 | S. cerevisiae deletion strains, locus YNL322C, strain KRE1 (second series), active compounds read low 1.03 | S. cerevisiae deletion strains, locus YNR049C, strain mso1, active compounds read low 1.02 | S. cerevisiae deletion strains, locus YNR052C, strain pop2, active compounds read low 1.02 | S. cerevisiae deletion strains, locus YOL012C, strain htz1 1.13 | S. cerevisiae deletion strains, locus YOL147C, strain pex11, active compounds read low 1.02 | S. cerevisiae deletion strains, locus YOR001W, strain rrp6, active compounds read low 1 | S. cerevisiae deletion strains, locus YOR061W, strain CKA2, active compounds read low 1 | S. cerevisiae deletion strains, locus YOR069W, strain VPS5, active compounds read low 1.01 | S. cerevisiae deletion strains, locus YOR070C, strain gyp1, active compounds read low 1 | S. cerevisiae deletion strains, locus YOR080W, strain dia2, active compounds read low 1.03 | S. cerevisiae deletion strains, locus YOR083W, strain WHI5, active compounds read low 1.02 | S. cerevisiae deletion strains, locus YOR106W, strain vam3, active compounds read low 1.01 | S. cerevisiae deletion strains, locus YOR136W, strain idh2, active compounds read low 1.03 | S. cerevisiae deletion strains, locus YOR144C, strain elg1, active compounds read low 1.02 | S. cerevisiae deletion strains, locus YOR184W, strain ser1, active compounds read low 1.01 | S. cerevisiae deletion strains, locus YOR231W, strain MKK1, active compounds read low 0.989 | S. cerevisiae deletion strains, locus YOR265W, strain rbl2, active compounds read low 1.01 | S. cerevisiae deletion strains, locus YOR270C, strain vph1, active compounds read low 1.01 | S. cerevisiae deletion strains, locus YOR290C, strain snf2, active compounds read low 1.02 | S. cerevisiae deletion strains, locus YOR316C, strain cot1, active compounds read low 1.01 | S. cerevisiae deletion strains, locus YPL051W, strain arl3, active compounds read low 1.02 | S. cerevisiae deletion strains, locus YPL078C, strain atp4, active compounds read low 1.02 | S. cerevisiae deletion strains, locus YPL106C, strain sse1, active compounds read low 1.03 | S. cerevisiae deletion strains, locus YPL240C, strain hsp82, active compounds read low 1.01 | S. cerevisiae deletion strains, locus YPL256C, strain CLN2, active compounds read low 0.941 | S. cerevisiae deletion strains, locus YPR119W, strain clb2, active compounds read low 1.01 | S. cerevisiae deletion strains, locus YPR141C, strain kar3, active compounds read low 1.02 | S. cerevisiae deletion strains, locus YPR163C, strain tif3, active compounds read low 1.02 | S. cerevisiae deletion strains, locus YPR167C, strain met16, active compounds read low 1.03 | S. cerevisiae deletion strains, strain wtn01, active compounds read low 1.01 | S. cerevisiae strains, strain wild type, active compounds read low 1.01
